SARS 3CLpro inh = SARS-CoV 3CLpro protease inhibition | P0C6X7 | recombinant SARS-CoV 3CLpro, quenched FRET peptide cleavage | inhibition, % at 6 µM | 290,000 compounds, 0.14% hits | AID 1706; in the data active = inhibition above about 12%
BoNT A protease = inhibitors of Botulinum neurotoxin A light chain protease | inhibition, % at 10 µM | 360,000 compounds, 0.17% hits | multiplex microsphere protease substrate cleavage, flow cytometry
BoNT F protease = blocks Botulinum neurotoxin F light chain protease | 360,000 compounds, 0.22% hits | inhibition, % at 10 µM | Multiplex microsphere protease cleavage assay, flow cytometry; in the data active = inhibition above about 35%, passing the limit was not always enough; inconclusive = no clear call, values can overlap the other calls
Anthrax LF prot = anthrax lethal factor protease inhibition; P15917; multiplex microsphere protease cleavage assay, LF; inhibition, % at 10 µM; 360,000 compounds, 0.12% hits
Target sequence (P15917 whole entry, looked up): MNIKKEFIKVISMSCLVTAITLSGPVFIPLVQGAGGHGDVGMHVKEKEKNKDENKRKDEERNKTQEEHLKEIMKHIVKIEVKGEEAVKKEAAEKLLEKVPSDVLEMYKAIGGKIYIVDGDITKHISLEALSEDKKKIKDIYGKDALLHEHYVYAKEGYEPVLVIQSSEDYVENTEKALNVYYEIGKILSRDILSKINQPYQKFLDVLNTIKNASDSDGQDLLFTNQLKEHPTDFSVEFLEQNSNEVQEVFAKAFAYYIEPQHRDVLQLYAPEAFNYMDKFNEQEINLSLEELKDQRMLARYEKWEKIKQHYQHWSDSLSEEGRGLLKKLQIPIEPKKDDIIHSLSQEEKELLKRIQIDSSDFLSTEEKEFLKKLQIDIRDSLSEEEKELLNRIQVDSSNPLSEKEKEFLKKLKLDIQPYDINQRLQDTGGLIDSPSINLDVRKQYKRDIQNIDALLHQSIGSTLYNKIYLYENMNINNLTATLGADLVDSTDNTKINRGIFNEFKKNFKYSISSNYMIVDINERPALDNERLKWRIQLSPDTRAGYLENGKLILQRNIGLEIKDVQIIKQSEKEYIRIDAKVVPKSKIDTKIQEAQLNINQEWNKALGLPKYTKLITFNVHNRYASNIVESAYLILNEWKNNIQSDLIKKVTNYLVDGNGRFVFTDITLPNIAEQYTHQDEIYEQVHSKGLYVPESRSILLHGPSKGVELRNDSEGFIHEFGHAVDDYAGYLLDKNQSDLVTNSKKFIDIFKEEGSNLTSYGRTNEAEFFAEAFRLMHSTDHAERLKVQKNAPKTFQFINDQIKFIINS
Bead autofluor = compound fluorescence in toxin protease inhibitor counterscreen. compound autofluorescence counterscreen, microsphere flow cytometry; active compounds read high. fluorescence intensity (test concentration not listed). 360,000 compounds, 3.1% hits; in the data active = fluorescence intensity above about 16000; inconclusive = no clear call, values can overlap the other calls
Of the large screens only hits and unclear results are named; the others gave an inactive call. Compounds with a hit are over-represented: about 3.5% of the library has one in this group of screens. Cut-off read from the data, not from the text of the source, unless noted: active = inhibition above about 30%; inconclusive = no clear call, values can overlap the other calls; inactive = below that.

CCSc1nnc(-c2ccc(S(=O)(=O)N3CCOCC3)cc2)n1CC1CCCO1 (centres undefined)	none
COc1ccc(CN2CCN(S(=O)(=O)c3ccc(F)cc3)CC2)c(OC)c1OC	Bead autofluor 21826
CC(=O)NCCn1c(SCc2ccccc2C)nc2ccccc2c1=O	none
COc1cccc(C2=NOC(C(=O)Nc3cccnc3Cl)C2)c1OC (centres undefined)	none
CCN(CC)c1ccc(C=Nc2cc(C)ccc2C)c(O)c1	BoNT A protease 72
Cc1ccc(C(=O)CCC(=O)Nc2cccc(C(F)(F)F)c2)cc1	none
Cc1cc(C)c(C(=O)COC(=O)Cn2cnnn2)cc1C	none
COc1ccc(C=O)cc1CN1C(=O)c2ccccc2C1=O	none
Cc1nnc(NC(=O)Oc2ccccc2)s1	none
COc1ccc(Oc2c(C(F)(F)F)oc3cc(OCC(=O)O)ccc3c2=O)cc1	none
COc1ccc(C(=O)c2cnc(/N=C/N(C)C)s2)cc1	none
Cc1ccc(S(=O)(=O)NC(CC(=O)O)c2ccco2)cc1 (centres undefined)	BoNT A protease inconclusive, Bead autofluor 16531
O=S(=O)(c1cccs1)N1CCN(c2ccccn2)CC1	Bead autofluor 22816
CCSc1nnc(NC(=O)CCCOc2ccc(C)cc2)s1	none
COc1ccc(NC(C)=O)cc1NC(C)C(=O)Nc1cccc(S(=O)(=O)N2CCOCC2)c1 (centres undefined)	none (no result: SARS 3CLpro inh)
CCCCOC(=O)c1ccc(-c2ccc(/C=N/NC(=S)NCC)o2)cc1	BoNT A protease inconclusive, Bead autofluor 16266
CCCCOC(=O)CCc1nc2ccccc2[nH]c1=O	Bead autofluor 18710
CCN(CC)c1ccc(C=Nc2ccc(C)cc2C)c(O)c1	BoNT A protease 37
Cc1ccc(C(=O)OCC(=O)Nc2ccc(N(C)C)cc2)cc1NC(=O)c1ccco1	none
COc1ccc(C(=O)c2sc3nc(C)cc(-c4cccs4)c3c2N)cc1OC	BoNT A protease 71, BoNT F protease 47, Anthrax LF prot 49
COc1ccc(OC)c(S(=O)(=O)N2CCCC(C(=O)N3CCCC3)C2)c1 (centres undefined)	none
COc1cc2[nH]c(=O)n(CCC(=O)NCCC(C)C)c(=O)c2cc1OC	none
CCC(C)c1ccccc1OCCCCN1CCCC1 (centres undefined)	none
Cc1ccc(S(=O)(=O)n2cnc3ccccc32)cc1	Bead autofluor 16399
O=C(CCCSc1nc2ccccc2[nH]1)Nc1nnc(-c2ccccc2)o1	BoNT A protease inconclusive, Bead autofluor 22546
CCC1Nc2ccccc2-c2nnc(SC)nc2O1 (centres undefined)	none
O=C(c1ccc2c(=O)n(Cc3ccc4c(c3)OCO4)c(=S)[nH]c2c1)N1CCCCC1	Bead autofluor 22165
CC(C)(O)C#Cc1ccc(C(=O)NC2CCCCC2)s1	none
CC(=O)N1CCc2cc(NC(=O)c3ccc(C)cc3)ccc21	Bead autofluor 21491
Cc1cc2c3c(c1)C1(SCC(=O)N1c1ccc(F)cc1)C(=O)N3C(C)(C)CC2C (centres undefined)	Bead autofluor 18092
N#Cc1c(-c2ccc3c(c2)OCO3)csc1N	none
O=C1CNC(=O)N1CC(=O)N1CCCc2ccccc21	BoNT A protease inconclusive, Bead autofluor 20063
O=C(NCc1cccs1)c1ccc(Cl)s1	Bead autofluor 24555
COc1cccc(NC(=O)CSc2nnc(Cn3nnc4ccccc43)n2C)c1	none
CCOc1ccc(CCNC(=O)COC(=O)C2CCN(S(=O)(=O)c3ccc(C)c(C)c3)CC2)cc1OCC	none
Cc1cc(C(=O)COc2cccc(-n3cnnn3)c2)c(C)n1-c1ccccc1	Bead autofluor 16603
CCCCN(C(=O)CN(C)CC(=O)Nc1cccc(OC)c1)c1c(N)n(CCCC)c(=O)[nH]c1=O	none (no result: SARS 3CLpro inh)
Cc1c(C(=O)NC(C)CN2CCCCC2)oc2ccccc12 (centres undefined)	Bead autofluor 17372
O=C(O)CN(Cc1ccccc1)S(=O)(=O)c1ccc(F)cc1	Bead autofluor 20545
COC(=O)c1cc(NC(=O)CSc2nncn2C)cc(C(=O)OC)c1	Bead autofluor 20871
CCOc1cc(C2c3c(oc4cc(C)c(Cl)cc4c3=O)C(=O)N2Cc2ccco2)ccc1O (centres undefined)	Bead autofluor 21623
CC1(C)CC(=O)C(C=NCCN2CCN(C(=O)CC3CCCC3)CC2)=C(O)C1	none
CCc1ccc([C@@H]2CC=C(C(=O)O)[C@H](c3ccccc3F)N2S(=O)(=O)c2ccc(C)cc2)cc1	none (no result: SARS 3CLpro inh)
Cc1nnc(NC(=O)c2ccc3c(c2)C(=O)N(CCC(C)C)C3=O)s1	Bead autofluor 20485
COc1cccc(N(C(=O)Cn2nnc(-c3ccc(C)cc3)n2)C(C(=O)NC(C)(C)C)c2c[nH]c3ccccc23)c1 (centres undefined)	Bead autofluor 23333
CCCn1cc(C(CC(=O)O)C(=O)O)c2ccccc21 (centres undefined)	Bead autofluor 24400
COc1ccc(S(=O)(=O)N2CCN(CC(=O)c3[nH]c(C)c(C(C)=O)c3C)CC2)cc1OC	none (no result: SARS 3CLpro inh)
O=C(N/N=C/c1c(O)ccc2ccccc12)c1ccc(CO)nc1	BoNT F protease 40
CCCCOC(=O)C1C2C=C[C@]3(CN(C(C)c4ccc(OC)cc4)C(=O)[C@H]13)O2 (some centres undefined)	none
CCCCCOC(=O)CCN1C(=O)/C(=C2\SC(=S)N(CCC(=O)OCCCCC)C2=O)SC1=S	BoNT A protease 40
O=C(Cc1nc(=O)c2ccccc2s1)Nc1ccccc1	Bead autofluor 16611
O=S(=O)(NC1CCCC1)c1ccccc1Cl	BoNT A protease inconclusive, Bead autofluor 20825
Cn1nc(C(=O)NC2CCCCCC2)ccc1=O	BoNT A protease inconclusive, Bead autofluor 22596
CCOC(=O)c1cc(-c2ccccc2)nn1CCC#N	none
CCCCC(CC)C1OCC(CN2CCCCC2)O1 (centres undefined)	BoNT F protease inconclusive
COc1ccc(C)cc1NC(=O)C(NC(=O)c1cc(OC)c(OC)c(OC)c1)C(C)C (centres undefined)	none
C[C@@]12C(=O)N(c3cccc(F)c3)C(=O)N1[C@H](c1ccc(Cl)cc1)[C@@H]1C(=O)N(C3CCCCC3)C(=O)[C@@H]12	none (no result: SARS 3CLpro inh)
C=C(C)c1ccc(C(C)(C)NC(=O)NCc2ccco2)cc1	none
Cc1cccc2nc(Cn3c(=O)n(CCC(=O)NCc4ccco4)c(=O)c4sccc43)cc(=O)n12	Bead autofluor 20173
CCC(Sc1nc2cc3c(cc2c(=O)n1Cc1ccco1)OCO3)C(=O)Nc1ccccc1OC (centres undefined)	BoNT A protease inconclusive, Bead autofluor 23027
CCCCOC(=O)CNc1n[nH]c(=S)[nH]c1=O	BoNT A protease inconclusive, Bead autofluor 21415
Cc1nc(SCC(=O)NC2CCCCC2)[nH]c(=O)c1C	none
O=C(Nc1nc(COc2ccccc2)cs1)c1ccccc1F	none
CCN(CC)C(=O)C1=C(C)NC(=S)NC1c1cn(-c2ccccc2)nc1-c1ccc(Cl)cc1 (centres undefined)	Bead autofluor 23563
CNC(=O)CSc1nnc(-c2ccco2)n1-c1ccccc1	none
Cc1ccccc1Cn1nc(C)c(NC(=O)c2cc(-c3ccco3)on2)c1C	none
CC(=O)Nc1ccc(S(=O)(=O)NC2(C(F)(F)F)NC(=O)N(C3CCCCC3)C2=O)cc1 (centres undefined)	BoNT A protease inconclusive, Bead autofluor 23390
CC1=NN(c2ccccc2)C(c2ccco2)C1 (centres undefined)	none (no result: SARS 3CLpro inh)

Source: PubChem BioAssay
